According to PubChem BioAssay (NCATS):
Inconclusive results are not listed. The source holds several records for some structures; these can differ, active in one and inactive in another. The source made the active and inactive calls. Unless noted, the call rests on the fitted dose curve; in most records, active means well fitted curve in the direction sought with a large enough effect; inconclusive means small, poorly fitted or top-dose-only effect, or another doubt; inactive means no such curve, though single readings can be large; an effect the other way counts as inactive or inconclusive.

Tests used:
[1] = P-glycoprotein substrates identified in KB-8-5-11 adenocarcinoma cell line, qHTS therapeutic library screen (AID 1346987); further: nearly all actives have a fitted effect of over 65% in size; further: potency means the concentration at half of the fitted maximal effect
Method in brief: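 KB-8-5-11: colchicine-selected sub-line of KB-3-1 over-expressing P-gp; assay medium lacked colchicine. 72 h drug exposure at 37 degree C, CellTiter-Glo.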

[2] = Natriuretic polypeptide receptor (hNpr1) antagonism - Pilot counterscreen GloSensor control cell line (AID 1347045; calls by dose curve; further: on the % scale 0 is the no-effect control and ±100 the full control effect)
Method in brief: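 HEK293 cells carrying the GloSensor cGMP sensor (GIP/pGS-40F) were loaded with 2% GloSensor reagent for 2 h, exposed to compounds for 30 min, and then stimulated with 50 uM sodium nitroprusside for 20 min at room temperature.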

[3] = target: Atrial natriuretic peptide receptor 1 (Homo sapiens) (UniProt P16066); assay: Natriuretic polypeptide receptor (hNpr1) antagonism - Pilot screen (AID 1347049; calls by dose curve;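 further: agonist-evoked cGMP luminescence read 20 min after hNppA addition; on the % scale 0 is the no-effect control and ±100 the full control effect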)
Method in brief: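 HEK293 cells expressing hNpr1 and GloSensor cGMP luciferase, 1500/well, loaded with 2% GloSensor reagent 2 h, compound 30 min at room temperature; luminescence read before and 20 min after 0.1 nM hNppA stimulation.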

[4] = target: Atrial natriuretic peptide receptor 2 (Homo sapiens) (UniProt P20594); assay: Natriuretic polypeptide receptor (hNpr2) antagonism - Pilot subtype selectivity assay (AID 1347050; calls by dose curve; further: potency means the concentration at half of the fitted maximal effect)
Method in brief: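 HEK293 cells expressing hNpr2 and a GloSensor cGMP luciferase sensor, 1500/well, preloaded 2 h with 2% GloSensor reagent, compound 30 min, then 1 nM hNppC for 20 min. Antagonism from luminescence after versus baseline pre-read; LOPAC in 1:5 titrations.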

[5] = NS1 protein of Zika virus - qHTS assay to identify small molecule inhibitors in human HEK 293 cells (AID 1347053);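 further: plate controls were infected untreated cells for no effect and uninfected cells for full effect; nearly all actives have a fitted effect of over 55% in size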
Method in brief: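 HEK 293; 20 h pre-culture, 37 C/5% CO2; cpd 1 h pre-infection; ZIKV MR766, MOI = 0.5, 24 h, 37 C; TR-FRET NS1 readout (two anti-NS1 Abs); norm. to no-virus vs infected.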

[6] = target: T1, Tyrosine-protein phosphatase non-receptor type substrate 1 (Homo sapiens) + Leukocyte surface antigen CD47 (Homo sapiens) (UniProt P78324+Q08722); assay: CD47-SIRPalpha protein protein interaction - LANCE assay qHTS validation (AID 1347057; active means well fitted curve in the direction sought with a large enough effect in the signal ratio, with a control signal flat, not every such curve was filed as active; the % refers to the signal ratio; further: 0% is about no effect)
Method in brief: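 First, His-tagged CD47 and Eu-labelled anti-His antibody met the compound for 30 min; next, site-specifically biotinylated SIRPalpha was added for 30 min; finally streptavidin-APC was added before reading the TR-FRET ratio.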

[7] = target: T1, Tyrosine-protein phosphatase non-receptor type substrate 1 (Homo sapiens) + Leukocyte surface antigen CD47 (Homo sapiens); assay: CD47-SIRPalpha protein protein interaction - Alpha assay qHTS validation (AID 1347059);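 further: bead proximity luminescence from CD47 binding SIRPalpha after compound preincubation with SIRPalpha; on the % scale 0 is the no-effect control and ±100 the full control effect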
Method in brief: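 Biotinylated Avi-tagged SIRPalpha (25 nM) preincubated 30 min with compound, then His-tagged CD47 (12.5 nM) added 30 min; AlphaScreen with Ni-NTA acceptor and streptavidin donor beads. PBS pH 7.4, 0.05% IGEPAL, room temperature; 7-point titrations.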

[8] = qHTS of pediatric cancer cell lines to identify multiple opportunities for drug repurposing: Primary screen for TC32 cells (AID 1347089); further: on the % scale 0 is the no-effect control and ±100 the full control effect; nearly all actives have a fitted effect of over 60% in size
Method in brief: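 TC32 cells, 500-1,000/well in growth medium, compound-treated 48 h at 37 °C; viability from CellTiter-Glo luminescence. Primary screen: MIPE 11-point (0.78 nM–46 µM final), NPC 8-point (0.59 nM–46 µM final); confirmatory at 11-point dilutions.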

[9] = qHTS of pediatric cancer cell lines to identify multiple opportunities for drug repurposing: Primary screen for A673 cells (AID 1347092); further: nearly all actives have a fitted effect of over 45% in size; further: potency means the concentration at half of the fitted maximal effect; on activity change, negative = cytotoxic: on the % scale 0 is the no-effect control and ±100 the full control effect
Method in brief: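 A673 cells (500-1,000 cells/well) were treated 48 hours at 37 degrees C with compounds at 11-point (0.78 nM to 46 µM) or 8-point (0.59 nM to 46 µM) dilutions. Viability read by CellTiter-Glo luminescence; concentration-response curves fitted.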

[10] = qHTS of pediatric cancer cell lines to identify multiple opportunities for drug repurposing: Primary screen for SK-N-MC cells (AID 1347093); further: potency means the concentration at half of the fitted maximal effect;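 on activity change, negative = cytotoxic: plate controls were DMSO neutral control for no effect and bortezomib for full effect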
Method in brief: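 Metabolically active cells were quantified by ATP-dependent luminescence (CellTiter-Glo, 15 min at room temperature) following 48 h treatment. Cells had been plated at 500-1,000 per well and settled for 5 h beforehand.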

[11] = qHTS of pediatric cancer cell lines to identify multiple opportunities for drug repurposing: Primary screen for BT-37 cells (AID 1347094);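 further: plate controls were DMSO for no effect and bortezomib for full effect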
Method in brief: (§1)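 Viability was measured as metabolically active cells after 48 hours of treatment, read by CellTiter-Glo luminescence. Compounds were tested at multiple final concentrations, giving concentration-response curves.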

[12] = qHTS of pediatric cancer cell lines to identify multiple opportunities for drug repurposing: Primary screen for NB-EBc1 cells (AID 1347095);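 further: plate controls were DMSO neutral control for no effect and bortezomib for full effect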
Method in brief: as §1

[13] = qHTS of pediatric cancer cell lines to identify multiple opportunities for drug repurposing: Primary screen for U-2 OS cells (AID 1347096);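 further: plate controls were DMSO wells for no effect and bortezomib positive control wells for full effect; nearly all actives have a fitted effect of over 50% in size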
Method in brief: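 Viability after 48 h compound treatment at 37C, 500-1,000 cells/well, read as ATP luminescence with CellTiter-Glo. Primary screens used 11-point (MIPE, 0.78 nM-46 µM) or 8-point (NPC, 0.59 nM-46 µM) final concentrations; follow-up screens used 11-point dilutions.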

[14] = target: Parathyroid hormone/parathyroid hormone-related peptide receptor (Homo sapiens) (UniProt Q03431); assay: qHTS for PTHR1 Agonists: Optimization Screen against the NCGC LOPAC library (AID 1347079);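 further: GloSensor cAMP luminescence in HEK-293 GP2 cells expressing human PTHR1 with IBMX; 0% is about no effect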
Method in brief: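 Compounds were tested across a qHTS titration. PTHR1-expressing GP2 cells report cAMP rises via GloSensor luminescence after 1 hr compound exposure at 37C with IBMX present.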

[15] = qHTS of pediatric cancer cell lines to identify multiple opportunities for drug repurposing: Primary screen for SJ-GBM2 cells (AID 1347091);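 further: plate controls were DMSO neutral control for no effect and bortezomib for full effect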
Method in brief: (§2)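 Viability measured as metabolically active cells via CellTiter-Glo luminescence following 48 hours of compound exposure, 11-point dilutions in confirmatory testing. 500-1,000 cells/well plated 5 hours before dosing; controls were DMSO and 2.3 µM bortezomib.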

[16] = qHTS of pediatric cancer cell lines to identify multiple opportunities for drug repurposing: Primary screen for DAOY cells (AID 1347090);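 further: plate controls were DMSO for no effect and bortezomib for full effect; nearly all actives have a fitted effect of over 55% in size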
Method in brief: as §2

[17] = Identifying Small Molecule Inhibitors of Pancreatic Cancer Stem Cells (A278, Adherent) (AID 1259361); further: nearly all actives have a fitted effect of over 35% in size
Method in brief: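 Endpoint: ATP-based luminescence, 48 h drug exposure. Bortezomib at 9.2 uM final as full-kill control; DMSO vehicle as negative control; activity normalized between vehicle and cell-free wells.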

[18] = Identifying Small Molecule Inhibitors of Pancreatic Cancer Stem Cells (Panc1, Adherent) (AID 1259362); details: Potency: viability; further: potency means the concentration at half of the fitted maximal effect
Method in brief: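 Luminescent ATP readout (CellTiter-Glo) quantifies surviving cells after a 48 h drug incubation. Normalization uses DMSO wells as no inhibition and media-only wells as full inhibition; bortezomib served as positive control.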

[19] = P-glycoprotein substrates identified in KB-3-1 adenocarcinoma cell line, qHTS therapeutic library screen (AID 1346986); details: KB-3-1 parental cells viability, CellTiter-Glo, 72 h; at 44.5 µM (top of the series) unless noted; further: nearly all actives have a fitted effect of over 60% in size
Method in brief: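 Compounds were tested in dose-response against KB-3-1 and KB-8-5-11 cells at 37 degree C for 72 h, and viability was measured by luminescence. AC50 values came from curve fitting with class-based activity calls.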

Chain of Atrial natriuretic peptide receptor 2 (Homo sapiens) (P20594 whole entry, looked up): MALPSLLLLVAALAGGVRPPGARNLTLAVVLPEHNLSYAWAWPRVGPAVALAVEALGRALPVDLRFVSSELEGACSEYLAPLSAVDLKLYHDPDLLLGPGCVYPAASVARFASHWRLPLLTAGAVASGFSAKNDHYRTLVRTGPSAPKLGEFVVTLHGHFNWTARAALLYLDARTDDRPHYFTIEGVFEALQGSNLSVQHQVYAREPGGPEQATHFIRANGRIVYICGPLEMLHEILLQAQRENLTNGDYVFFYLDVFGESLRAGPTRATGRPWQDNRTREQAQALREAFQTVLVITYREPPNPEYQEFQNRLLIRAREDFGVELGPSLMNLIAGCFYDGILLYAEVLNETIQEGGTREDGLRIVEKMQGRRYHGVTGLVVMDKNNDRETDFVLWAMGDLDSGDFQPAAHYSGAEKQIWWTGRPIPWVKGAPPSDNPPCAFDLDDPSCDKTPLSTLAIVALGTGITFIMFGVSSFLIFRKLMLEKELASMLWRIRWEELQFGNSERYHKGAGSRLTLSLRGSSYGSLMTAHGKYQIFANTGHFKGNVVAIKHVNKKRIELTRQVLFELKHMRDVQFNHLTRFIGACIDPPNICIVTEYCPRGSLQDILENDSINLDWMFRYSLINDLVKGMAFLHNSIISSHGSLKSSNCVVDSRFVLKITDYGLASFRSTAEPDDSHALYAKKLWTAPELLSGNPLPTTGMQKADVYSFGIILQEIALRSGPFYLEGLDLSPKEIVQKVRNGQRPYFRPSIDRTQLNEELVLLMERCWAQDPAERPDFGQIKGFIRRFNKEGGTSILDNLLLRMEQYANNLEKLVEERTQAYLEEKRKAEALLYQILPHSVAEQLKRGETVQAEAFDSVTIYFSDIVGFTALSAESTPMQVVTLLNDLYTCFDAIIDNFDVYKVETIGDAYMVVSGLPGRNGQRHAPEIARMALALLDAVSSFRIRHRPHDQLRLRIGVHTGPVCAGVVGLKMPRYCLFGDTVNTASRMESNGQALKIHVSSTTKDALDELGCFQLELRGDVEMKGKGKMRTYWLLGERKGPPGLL
T1 sequence (P78324 whole entry, looked up): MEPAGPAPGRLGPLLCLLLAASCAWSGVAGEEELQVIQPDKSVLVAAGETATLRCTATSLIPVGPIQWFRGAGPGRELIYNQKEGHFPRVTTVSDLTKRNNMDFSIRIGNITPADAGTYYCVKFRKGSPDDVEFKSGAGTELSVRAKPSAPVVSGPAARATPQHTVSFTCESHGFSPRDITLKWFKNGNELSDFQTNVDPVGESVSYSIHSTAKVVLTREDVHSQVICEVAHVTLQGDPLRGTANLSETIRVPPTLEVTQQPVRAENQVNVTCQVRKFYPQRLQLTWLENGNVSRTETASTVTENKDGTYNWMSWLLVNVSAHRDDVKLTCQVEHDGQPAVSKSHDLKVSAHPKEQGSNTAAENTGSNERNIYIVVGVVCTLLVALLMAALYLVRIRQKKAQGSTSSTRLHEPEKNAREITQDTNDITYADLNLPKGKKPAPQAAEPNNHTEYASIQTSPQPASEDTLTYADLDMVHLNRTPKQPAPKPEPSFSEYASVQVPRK
T1 sequence (Q08722 whole entry, looked up): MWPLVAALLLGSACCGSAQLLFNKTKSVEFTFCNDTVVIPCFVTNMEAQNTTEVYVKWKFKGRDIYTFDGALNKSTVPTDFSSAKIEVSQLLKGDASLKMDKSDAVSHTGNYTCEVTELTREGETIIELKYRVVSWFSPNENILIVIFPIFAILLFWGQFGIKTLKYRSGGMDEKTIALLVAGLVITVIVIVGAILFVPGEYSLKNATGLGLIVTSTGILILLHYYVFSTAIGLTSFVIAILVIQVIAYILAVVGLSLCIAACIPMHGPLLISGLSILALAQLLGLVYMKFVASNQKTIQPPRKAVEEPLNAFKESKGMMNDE
Chain of Atrial natriuretic peptide receptor 1 (Homo sapiens) (P16066 whole entry, looked up): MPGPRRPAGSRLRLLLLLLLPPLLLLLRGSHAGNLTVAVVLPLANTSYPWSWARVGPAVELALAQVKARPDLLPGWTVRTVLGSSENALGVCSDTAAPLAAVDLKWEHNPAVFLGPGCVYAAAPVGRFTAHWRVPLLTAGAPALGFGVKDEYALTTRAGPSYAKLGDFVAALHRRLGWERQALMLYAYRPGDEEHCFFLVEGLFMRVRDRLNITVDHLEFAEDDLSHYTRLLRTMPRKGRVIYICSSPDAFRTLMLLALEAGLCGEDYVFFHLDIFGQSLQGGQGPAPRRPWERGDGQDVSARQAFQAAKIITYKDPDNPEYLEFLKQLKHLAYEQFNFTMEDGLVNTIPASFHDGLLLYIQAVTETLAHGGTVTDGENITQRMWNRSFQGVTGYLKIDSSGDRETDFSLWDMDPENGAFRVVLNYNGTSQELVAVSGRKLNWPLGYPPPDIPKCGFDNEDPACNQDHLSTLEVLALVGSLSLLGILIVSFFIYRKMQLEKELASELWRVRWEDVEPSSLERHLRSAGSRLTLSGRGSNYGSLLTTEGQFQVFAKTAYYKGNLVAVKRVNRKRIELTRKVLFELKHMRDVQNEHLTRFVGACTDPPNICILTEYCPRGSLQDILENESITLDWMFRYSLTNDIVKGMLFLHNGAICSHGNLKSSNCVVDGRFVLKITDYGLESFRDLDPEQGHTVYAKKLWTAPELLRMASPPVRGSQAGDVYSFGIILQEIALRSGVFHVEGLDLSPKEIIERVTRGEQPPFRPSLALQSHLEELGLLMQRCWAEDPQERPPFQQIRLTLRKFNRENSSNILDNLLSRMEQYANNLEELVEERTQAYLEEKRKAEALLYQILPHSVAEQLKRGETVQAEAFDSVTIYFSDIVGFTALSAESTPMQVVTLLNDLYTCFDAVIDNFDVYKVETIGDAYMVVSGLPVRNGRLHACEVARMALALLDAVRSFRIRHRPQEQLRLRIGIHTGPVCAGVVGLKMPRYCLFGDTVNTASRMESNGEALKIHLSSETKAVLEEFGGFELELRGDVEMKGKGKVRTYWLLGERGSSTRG
Chain of Parathyroid hormone/parathyroid hormone-related peptide receptor (Homo sapiens) (Q03431 whole entry, looked up): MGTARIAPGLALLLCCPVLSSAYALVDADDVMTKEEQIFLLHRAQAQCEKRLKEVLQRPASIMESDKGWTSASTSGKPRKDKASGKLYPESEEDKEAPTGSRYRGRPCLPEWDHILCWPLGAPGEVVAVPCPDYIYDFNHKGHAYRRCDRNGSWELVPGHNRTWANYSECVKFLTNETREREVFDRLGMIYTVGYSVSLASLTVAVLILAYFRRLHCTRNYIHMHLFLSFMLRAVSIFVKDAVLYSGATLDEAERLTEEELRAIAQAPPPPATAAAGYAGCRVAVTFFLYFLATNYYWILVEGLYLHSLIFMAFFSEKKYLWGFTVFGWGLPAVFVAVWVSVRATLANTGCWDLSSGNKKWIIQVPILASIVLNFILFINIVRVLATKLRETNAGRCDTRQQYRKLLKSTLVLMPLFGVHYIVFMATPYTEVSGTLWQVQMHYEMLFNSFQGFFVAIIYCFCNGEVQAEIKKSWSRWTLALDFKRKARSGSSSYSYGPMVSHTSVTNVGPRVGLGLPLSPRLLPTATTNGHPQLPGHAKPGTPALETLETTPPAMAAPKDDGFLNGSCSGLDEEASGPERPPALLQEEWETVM

C#CCN(C)Cc1ccccc1
inactive: Potency [1] | outcome [2] | outcome [3] | Potency [4] | Potency [5] | outcome [6] | outcome [7] | Potency [8] | Potency [9] | Potency [10] | Potency [11] | Potency [12] | Potency [13]

NC(N)=NCCC[C@H](N)C(=O)O
inactive: Potency [1] | outcome [3] | Potency [4] | Potency [5] | Potency [14] | activity change, negative = cytotoxic [8] 3.73% [at 4.81 µM] | activity change, negative = cytotoxic [9] 0.848% [at 4.84 µM] | activity change, negative = cytotoxic [10] -27.1% [at 4.84 µM] | activity change, negative = cytotoxic [11] 4.21% [at 6.03 µM] | activity change, negative = cytotoxic [12] 12% [at 4.84 µM] | activity change, negative = cytotoxic [13] 2.69% [at 4.84 µM]

CCCn1cnc2c1c(=O)n(CCCCC(C)=O)c(=O)n2C
inactive: Potency [1] | outcome [2] | outcome [3] | Potency [4] | Potency [5] | outcome [6] | outcome [7] | Potency [8] | Potency [15] | Potency [9] | Potency [11] | Potency [12] | Potency [13]

CC1=C(CC(=O)O)c2cc(F)ccc2/C1=C\c1ccc(S(C)=O)cc1 (stereo not drawn)
inactive: Potency [1] | outcome [3] | Potency [4] | Potency [5] | Potency [8] | Potency [16] | Potency [15] | Potency [9] | Potency [10] | Potency [11] | Potency [12] | Potency [13]

Nc1ncnc2c1ncn2[C@@H]1O[C@H](CO)[C@@H](O)[C@H]1O
inactive: Potency [1] | outcome [2] | outcome [3] | Potency [4] | Potency [5] | outcome [6] | outcome [7] | Potency [16] | Potency [15] | Potency [11] | Potency [12] | Potency [13]

CN(C)CCCN1c2ccccc2CCc2ccccc21
inactive: outcome [2] | outcome [3] | Potency [5] | outcome [6] | outcome [7] | Potency [8] | Potency [16] | Potency [15] | Potency [11] | Potency [12] | Potency [13]
active: Potency [1] 9.2 µM | Potency [4] 16.5 µM

O=C1Nc2ccc(Cl)cc2[C@@](C#CC2CC2)(C(F)(F)F)O1
active: IC50 (viability decrease) [17] 48.1 µM | Potency [18] 48.1 µM
inactive: Potency [5] | Potency [8] | Potency [13]

CNC(=O)Oc1ccc2c(c1)[C@]1(C)CCN(C)[C@@H]1N2C
inactive: outcome [19] | Potency [1] | outcome [2] | Potency [4] | Potency [5] | outcome [6] | outcome [7] | Potency [8] | Potency [16] | Potency [15] | Potency [11] | Potency [12] | Potency [13]

CC(C)C(=O)c1c(C(C)C)nn2ccccc12
inactive: Potency [1] | outcome [2] | outcome [3] | Potency [4] | Potency [5] | outcome [6] | outcome [7] | Potency [8] | Potency [16] | Potency [15] | Potency [9] | Potency [10] | Potency [11] | Potency [12] | Potency [13]

CN1CCN(C2Cc3ccccc3Sc3ccc(Cl)cc32)CC1 (stereo not drawn)
active: Potency [10] 21.1 µM
inactive: Potency [1] | outcome [2] | outcome [6] | outcome [7] | Potency [8]

O=c1[nH]cnc2c1ncn2[C@@H]1O[C@H](CO)[C@@H](O)[C@H]1O
inactive: outcome [19] | Potency [1] | Potency [5] | Potency [8] | Potency [16] | Potency [9] | Potency [10] | Potency [11] | Potency [12] | Potency [13]

Cc1cc(C(C#N)c2ccc(Cl)cc2)c(Cl)cc1NC(=O)c1cc(I)cc(I)c1O (stereo not drawn)
inactive: outcome [19] | Potency [5] | Potency [8]
16.4 µM (active) and inactive: Potency [1]

C[C@@H]1CN(c2c(F)c(F)c3c(=O)c(C(=O)O)cn(C4CC4)c3c2F)C[C@H](C)N1
inactive: outcome [19] inactive [at 9.29 µM] | Potency [1] | Potency [5] | Potency [8] | Potency [16] | Potency [15] | Potency [9] | Potency [10] | Potency [11] | Potency [12] | Potency [13]

CCN(CC)CCNC(=O)c1cc(Cl)c(N)cc1OC
inactive: outcome [19] | Potency [1] | outcome [2] | outcome [3] | Potency [4] | Potency [5] | outcome [6] | outcome [7] | Potency [8] | Potency [16] | Potency [15] | Potency [9] | Potency [11] | Potency [12] | Potency [13]

Nc1ccc(S(=O)(=O)Nc2nccs2)cc1
inactive: outcome [19] | Potency [1] | Potency [5] | Potency [8] | Potency [16] | Potency [9] | Potency [10] | Potency [11] | Potency [12] | Potency [13]

NC1CCN(c2cccc(Cl)n2)CC1
inactive: Potency [1] | outcome [2] | outcome [3] | Potency [4] | Potency [5] | Potency [8] | Potency [16] | Potency [9] | Potency [10] | Potency [11] | Potency [12] | Potency [13]

OCc1cc(C(O)CNCCCCCCOCCCCc2ccccc2)ccc1O (stereo not drawn)
active: Potency [9] 21.1 µM
inactive: Potency [1] | outcome [2] | outcome [3] | Potency [4] | Potency [5] | outcome [6] | outcome [7] | Potency [8] | Potency [16] | Potency [13]

CN1CCC[C@@H]1Cc1c[nH]c2ccc(CCS(=O)(=O)c3ccccc3)cc12
inactive: outcome [19] | Potency [1] | Potency [5] | outcome [6] | outcome [7] | Potency [8] | Potency [16] | Potency [15] | Potency [9] | Potency [10] | Potency [11] | Potency [12] | Potency [13]

CC(C(O)c1ccc(O)cc1)N1CCC(Cc2ccccc2)CC1 (stereo not drawn)
inactive: outcome [19] inactive [at 17.4 µM] | Potency [1] | outcome [2] | outcome [3] | Potency [4] | Potency [5] | outcome [6] | outcome [7] | Potency [8] | Potency [15] | Potency [9] | Potency [10] | Potency [12] | Potency [13]
